# Results as given in PubChem BioAssay AID602124 (The Scripps Research Institute Molecular Screening Center, 2011).
# The campaign covered roughly 1,300 compounds. About 630 (48%) were called active. So high a share suggests a set chosen from earlier hits. Only a sample is shown. Values without a mark were called inactive. Cut-off read from the data, not from the text of the source: active = inhibition above about 6.5%; inactive = the rest.
# Biological target: Tyrosine-protein kinase ABL1 (Homo sapiens) + Ras and Rab interactor 1 (Homo sapiens) (UniProt P00519+Q13671)
# Sequence (P00519 whole entry, looked up): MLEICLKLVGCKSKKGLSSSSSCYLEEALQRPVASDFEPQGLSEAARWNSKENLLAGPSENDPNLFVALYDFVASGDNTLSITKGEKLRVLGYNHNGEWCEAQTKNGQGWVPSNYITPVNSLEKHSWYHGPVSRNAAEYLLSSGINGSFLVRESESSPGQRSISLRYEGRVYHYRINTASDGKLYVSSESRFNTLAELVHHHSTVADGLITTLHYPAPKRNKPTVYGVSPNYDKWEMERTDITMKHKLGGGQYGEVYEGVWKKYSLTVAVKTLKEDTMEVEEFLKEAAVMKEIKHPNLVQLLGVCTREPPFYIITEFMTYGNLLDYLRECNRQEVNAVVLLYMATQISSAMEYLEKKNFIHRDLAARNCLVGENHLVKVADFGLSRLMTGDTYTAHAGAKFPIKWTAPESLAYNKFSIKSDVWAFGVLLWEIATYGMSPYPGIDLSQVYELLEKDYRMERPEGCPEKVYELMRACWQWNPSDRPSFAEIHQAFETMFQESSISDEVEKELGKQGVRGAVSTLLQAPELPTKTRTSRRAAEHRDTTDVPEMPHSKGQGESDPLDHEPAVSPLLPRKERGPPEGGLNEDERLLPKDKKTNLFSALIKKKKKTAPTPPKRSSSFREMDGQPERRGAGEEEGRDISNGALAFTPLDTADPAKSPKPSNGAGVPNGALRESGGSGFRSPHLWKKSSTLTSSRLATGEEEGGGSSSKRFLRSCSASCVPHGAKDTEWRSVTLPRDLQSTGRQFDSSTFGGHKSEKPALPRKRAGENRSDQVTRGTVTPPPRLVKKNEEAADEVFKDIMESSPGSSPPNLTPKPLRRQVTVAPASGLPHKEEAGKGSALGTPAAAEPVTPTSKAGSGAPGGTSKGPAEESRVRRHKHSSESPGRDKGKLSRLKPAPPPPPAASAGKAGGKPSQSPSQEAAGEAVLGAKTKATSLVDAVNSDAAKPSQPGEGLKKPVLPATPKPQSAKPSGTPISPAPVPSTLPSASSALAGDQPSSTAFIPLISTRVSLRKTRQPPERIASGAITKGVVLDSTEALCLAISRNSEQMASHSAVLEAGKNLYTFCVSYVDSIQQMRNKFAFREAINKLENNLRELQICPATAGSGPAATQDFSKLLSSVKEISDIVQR
# Sequence (Q13671 whole entry, looked up): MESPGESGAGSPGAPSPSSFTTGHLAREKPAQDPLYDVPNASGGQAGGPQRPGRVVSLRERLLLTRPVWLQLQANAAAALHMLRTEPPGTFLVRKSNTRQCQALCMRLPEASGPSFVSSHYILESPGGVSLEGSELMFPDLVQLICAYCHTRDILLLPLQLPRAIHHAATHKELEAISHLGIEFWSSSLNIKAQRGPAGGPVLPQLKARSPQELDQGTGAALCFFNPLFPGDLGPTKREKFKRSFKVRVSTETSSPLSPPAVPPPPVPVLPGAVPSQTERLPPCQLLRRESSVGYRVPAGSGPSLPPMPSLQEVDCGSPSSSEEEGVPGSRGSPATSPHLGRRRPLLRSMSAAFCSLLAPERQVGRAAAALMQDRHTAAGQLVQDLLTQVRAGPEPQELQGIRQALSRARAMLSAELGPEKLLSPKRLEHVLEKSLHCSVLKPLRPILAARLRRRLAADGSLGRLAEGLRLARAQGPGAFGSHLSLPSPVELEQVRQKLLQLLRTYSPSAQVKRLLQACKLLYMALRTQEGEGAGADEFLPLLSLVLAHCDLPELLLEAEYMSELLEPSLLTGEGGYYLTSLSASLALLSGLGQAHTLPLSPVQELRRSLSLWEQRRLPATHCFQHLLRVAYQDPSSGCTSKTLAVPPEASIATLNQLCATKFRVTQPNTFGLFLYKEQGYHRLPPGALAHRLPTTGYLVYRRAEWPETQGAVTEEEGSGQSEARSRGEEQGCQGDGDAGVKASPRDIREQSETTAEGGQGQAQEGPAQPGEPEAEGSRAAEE
# Test: disruptors of human Abl and Rin1 association – biochemical, TR-FRET, confirmation (AID 602124)
# Conditions: TR-FRET Rin1-Abl binding, purified proteins; at 7.35 µM; active compounds read high
row,Compound,inhibition
1,C=CCn1cc(C(=O)NCc2ccc(Cl)cc2)c(=O)c2cc(S(=O)(=O)N(CC)CC)ccc21,0.48%
2,Cc1ccc(C(NC(=O)C2CCN(CCOc3ccc(Cl)cc3Cl)CC2)c2ccccn2)cc1 (stereo not given),0.23%
3,O=c1ccc2c(-c3ccccc3S(=O)(=O)O)c3ccc(O)c(O)c3oc-2c1O,67% (active)
4,O=C(CNCc1ccco1)Nc1cc(S(=O)(=O)N2CCOCC2)ccc1N1CCCC1,-1.42%
5,Nc1nc2n(n1)C(c1ccco1)CC(c1ccc(Cl)c(Cl)c1)N2 (stereo not given),0.66%
6,CCc1cc2c(N3CCN(c4nnc(CC)s4)CC3)ncnc2s1,4.08%
7,Cc1ccccc1CN1C[C@@H]2C[C@@H](c3ccc4nsnc4c3)N3CCC[C@@]23C1=O,22% (active)
8,C[C@@H]1CN([C@H](C)CO)S(=O)(=O)c2ccc(C#C[C@@H](C)O)cc2O[C@@H]1CN(C)Cc1ccc(-c2ccccc2)cc1,32.5% (active)
9,CN(Cc1c(F)cccc1Cl)C(=O)CNC(=O)c1ccc2c(c1)OCO2,45.8% (active)
10,CCOc1ccc(S(=O)(=O)N2CCCCC2)cc1NC(=O)CN1CCCC1c1cccs1 (stereo not given),0.05%
11,Oc1cccc2cc(-c3ccncc3)cnc12,20.6% (active)
12,CCOC(=O)N1CCN(C(=O)C2CCCN(c3ncnc4c3sc3cccc(F)c34)C2)CC1 (stereo not given),9.09% (active)
13,O=c1c2c(nc3n1CCCCC3)sc1c(O)cccc12,14.5% (active)
14,Cc1cc2ccccc2n1CCNC(=O)COc1ccc2ccccc2c1,0.15%
15,O=C(Nc1ccc(OC(F)(F)F)cc1)c1ccc2c(c1)no[n+]2[O-],-0.65%
16,O=C(CC1SCCNC1=O)Nc1ccc(Cl)cc1 (stereo not given),12.1% (active)
17,CCOC(=O)N1CCN(C(=O)C2CCN(c3ncnc4c3sc3cccc(F)c34)CC2)CC1,28.5% (active)
18,CC(=O)NC(c1cccs1)c1cc(Br)c2cccnc2c1O (stereo not given),15.9% (active)
19,Cc1nn(-c2ncc(C(F)(F)F)cc2Cl)c(=O)n1-c1ccccc1,-0.89%
20,C=CCn1c2ccccc2c2nnc(SCc3[nH]c(=O)[nH]c3C(=O)CCCCC(=O)OCC)nc21,71.5% (active)
21,CC(=O)Nc1ccc(CN2CCC(Oc3ccc(C(=O)N4CCCC4)cc3)CC2)cc1,3.99%
22,COc1ccc(CNC(=O)c2cc(C(=O)C3CC3)c[nH]2)cc1,1.47%
23,O=C(NNc1c2ccccc2nc2ccccc12)c1cc2ccccc2cc1O,1.57%
24,CN(CC(=O)Nc1ccc(F)cc1)CC(=O)Nc1ccc(Cl)c(S(=O)(=O)N2CCOCC2)c1,0.32%
25,CSc1ncnc2c1ncn2CC(=O)C1CCC2C3CCC4=CC(=O)CCC4(C)C3CCC12C (stereo not given),11.9% (active)
26,CC(OC(=O)c1ccccc1NCCO)C(=O)Nc1ccnn1C(C)C (stereo not given),53.2% (active)
27,COc1cc(C(=S)N2CCOCC2)ccc1O,-2.83%
28,NS(=O)(=O)c1ccc(CCNC(=O)Nc2ccc(Cl)cc2)cc1,-1.53%

row,Compound,inhibition
1,CCOc1ccc(CNC(=O)C2CCCN(c3nnc(C)c4c(C)n(-c5ccccc5)nc34)C2)cc1 (stereo not given),12.6% (active)
2,Cc1ccccc1C(=O)N1CCC(C(=O)Nc2ccc(S(=O)(=O)N(C)C(C)C)cc2)CC1,9.43% (active)
3,Nc1cc(=O)c2[nH]cnc2[nH]1,18.1% (active)
4,CC(CCO)Nc1nc2c([nH]1)c(=O)n(C)c(=O)n2C (stereo not given),1.44%
5,CCCn1c(N)c(C(=O)CSc2nnc(-c3cccnc3)n2-c2ccc(C)cc2C)c(=O)[nH]c1=O,13.8% (active)
6,CCOc1ccc(-n2c(SCC(=O)NC3CCS(=O)(=O)C3)nnc2-c2cccnc2)cc1 (stereo not given),3.68%
7,Cc1cccc(N(C)C(=O)CN2C(=O)COc3ccc(S(=O)(=O)N4CCCCCC4)cc32)c1,7.15% (active)
8,Oc1c(CN2CCN(c3ccc(F)cc3)CC2)cc(Cl)c2cccnc12,-0.1%
9,O=C(c1cn(-c2ccccc2)nc1-c1cc2ccccc2oc1=O)N1CCOCC1,-4.12%
10,CCOC(=O)CN(C(=O)COc1nc(C)cc(C)c1C#N)c1ccc(Cl)cc1,0.28%
11,Cc1cc(NC(=O)CSCC(=O)NC(C)c2ccccc2)no1 (stereo not given),0.39%
12,C=C1c2c(Cl)ccc(O)c2C(O)=C2C(=O)[C@]3(O)C(O)=C(C(N)=O)C(=O)[C@@H](N(C)C)[C@@H]3[C@@H](O)C12 (stereo not given in full),13.9% (active)
13,CN(C(=O)c1ccc(NC(=O)Cc2cccc(NC(=O)C3CCN(C(=O)c4ccccc4)CC3)c2)cc1)C1CC1,26% (active)
14,CCOC(=O)N1CCC(c2cc(=O)n(-c3ccccc3)[nH]2)CC1,-2.37%
15,COCCNC(=O)Nc1ccc2nc(-c3ccco3)c(-c3ccco3)nc2c1,5.72%
16,C#CCOCCOCCOCCNc1nc(N2CCN(C(=O)C(Cc3ccc(O)cc3)n3cc(C(N)CC(C)C)nn3)CC2)nc(N2CCN(C(=O)C(Cc3ccc(O)cc3)n3cc(C(N)C(C)CC)nn3)CC2)n1 (stereo not given),13.9% (active)
17,Cc1c(CC(=O)N2CCN(C(=O)C3COc4ccccc4O3)CC2)c(=O)oc2c(O)c(O)ccc12 (stereo not given),8.45% (active)
18,CCc1ccc(CN(C)C(C)C(=O)Nc2ccc(S(=O)(=O)N3CCCC3)cc2)cc1 (stereo not given),-1.11%
19,O=C(Nc1ccc(S(=O)(=O)Nc2ncccn2)cc1)c1cncc(Br)c1,1.84%
20,CC(C)CNS(=O)(=O)c1ccc(C(=O)Nc2ccc3c(c2)OCO3)cc1,-0.58%
21,O=c1cc(CO)oc(CN2CCC(Cc3ccccc3)CC2)c1O,-3.76%
22,Cc1ccc(-n2c(SCC(=O)NCc3ccc4c(c3)OCO4)nnc2-c2cccnc2)c(C)c1,12.5% (active)
23,CN(C)c1ccc(N/C=C/C(=O)C(F)(F)F)cc1,-4.29%
24,OC[C@@H]1CN(Cc2ccc(Cl)cc2)C[C@H](n2cnc3c(NCc4ccncc4)ncnc32)O1,2.98%
25,COC(=O)c1ccc(COC(=O)C2CCN(S(=O)(=O)c3c(Cl)cccc3Cl)CC2)o1,16.6% (active)
26,O=C(COc1ccc(S(=O)(=O)NCCc2ccccc2)cc1)N1CCCC1,-1.2%
27,NC1=CC(=O)C(=O)c2cccnc21,19.5% (active)
